Bioassay records: PubChem BioAssay, several laboratories
The list is not random: actives were taken first. Their share in the collection is about 3.1%.
EP2 modulator: modulates human prostaglandin E2 receptor EP2 signaling. induction, % at 25 µM. P43116. actives 0.83% (n = 260,000). EP2-expressing cells, cAMP HTRF FRET, PGE2 co-stimulation. AID 940;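 active = compounds whose cAMP rise, as percent of the full-agonist control response, exceeds 60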;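 also: rat C6 glioma line stably carrying human EP2 under a CMV promoter; the protocol text gives 20 µM as final concentration; 100% = response of wells given 1 µM PGE2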
Target sequence (P43116 whole entry, looked up): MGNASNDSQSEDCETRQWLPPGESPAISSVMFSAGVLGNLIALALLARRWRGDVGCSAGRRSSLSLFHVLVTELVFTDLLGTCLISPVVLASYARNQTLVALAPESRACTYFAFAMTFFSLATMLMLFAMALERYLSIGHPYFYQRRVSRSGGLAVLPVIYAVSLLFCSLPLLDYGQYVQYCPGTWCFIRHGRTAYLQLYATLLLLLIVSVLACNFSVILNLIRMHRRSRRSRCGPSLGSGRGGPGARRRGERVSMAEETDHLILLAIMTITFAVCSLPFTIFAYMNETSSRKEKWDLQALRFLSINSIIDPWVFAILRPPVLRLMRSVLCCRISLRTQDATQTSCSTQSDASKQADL
EP2 antag: EP2 receptor (human) inhibition | P43116 | C6 glioma cells expressing human EP2, cAMP TR-FRET; cells stimulated with saturating PGE2 | inhibition, % at 25 µM | actives 0.52% (n = 260,000);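 active = percent inhibition above 40 after rounding to a whole number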;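 also: rat C6 glioma host cells with rolipram phosphodiesterase inhibitor present; the protocol text gives 20 µM as final concentration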
S1P3 antag: blocks the human S1P3 receptor | Q99500 | CHO S1P3 NFAT-BLA reporter, FRET fluorescence, antagonist mode | inhibition, % at 4.98 µM | actives 0.27% (n = 170,000);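 active = inhibition above the plate cutoff, the mean inhibition of test wells on that plate plus 3 SD, cut at about 28% in these data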;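 also: cells challenged with S1P at its EC80 of 0.8 µM; blue over green emission ratio from cleaved BLA substrate after 4 h stimulation; 0% = S1P-stimulated wells and 100% = unstimulated DMSO-only wells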
Target sequence (Q99500 whole entry, looked up): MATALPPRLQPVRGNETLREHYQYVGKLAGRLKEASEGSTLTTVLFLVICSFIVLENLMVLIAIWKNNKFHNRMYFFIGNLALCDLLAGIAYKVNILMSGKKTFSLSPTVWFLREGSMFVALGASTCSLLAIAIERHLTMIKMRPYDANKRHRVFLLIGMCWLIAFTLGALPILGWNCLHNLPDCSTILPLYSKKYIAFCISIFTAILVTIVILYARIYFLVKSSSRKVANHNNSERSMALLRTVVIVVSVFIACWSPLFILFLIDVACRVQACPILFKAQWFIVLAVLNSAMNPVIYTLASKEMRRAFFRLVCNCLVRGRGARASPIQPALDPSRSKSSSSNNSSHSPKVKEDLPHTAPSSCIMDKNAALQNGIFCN
Cl transport mod: KCC2 (human) Cl- transport modulation. Q9H2X9. KCC2 cells, thallium flux FluoZin-2 fluorescence. B-score of Tl+ flux slope (higher = more flux/activation; lower = inhibition) at 10 µM. actives 2.2% (n = 190,000);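 active = thallium flux slope and its plate-corrected score both differing from the plate sample mean at a set confidence after two filtering rounds, in either direction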;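 also: slope of fluorescence scaled to starting intensity during 10 to 20 s after thallium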
KCC2 secondary: confirmation of human KCC2 transport modulators; shares compounds with Cl transport mod; HEK293-KCC2, thallium flux, FluoZin2 fluorescence; hits give high values; normalised thallium flux (F/F0 slope) at 10 µM; actives 15% (n = 3,700); AID 1713;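 active = thallium flux slope above the same plate's solvent-only control mean plus 3 SD; inconclusive = the two replicate wells disagree; inactive = no significant difference from solvent-only control wells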
KCC2 bumet counter: thallium flux persisting under bumetanide in KCC2 cells, counter-screen secondary assay; shares compounds with Cl transport mod; HEK293-KCC2 + bumetanide/ouabain, thallium flux FluoZin2; hits give high values; normalized thallium flux at 10 µM; actives 49% (n = 3,700); AID 1714;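 active = thallium entry rate above the same plate's blocked-transporter control wells by more than 3 SD; inconclusive = the two repeat wells disagree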;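 also: raw slope of fluorescence over initial fluorescence between 10 and 20 s after thallium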
KCC2 secondary2: KCC2 (human) modulation, second secondary assay | shares compounds with Cl transport mod | HEK293-KCC2, thallium flux FluoZin2 fluorescence; actives lie on both sides; F/F0 rise rate, 10–20 s post-thallium | normalized thallium flux at 10 µM | actives 23% (n = 3,700) | AID 1715;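 active = thallium flux slope more than 3 SD above or below the plate's solvent-only control mean, mostly below; inconclusive = the two repeat wells disagreed; inactive = no significant shift from solvent-only controls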;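 also: raw slope with 0.1% DMSO as baseline and bumetanide as block control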
HEK293 Tl flux: parental HEK flux effect, counter-screen; shares compounds with Cl transport mod; actives 46% (n = 3,700); HEK293 parental cells, thallium flux FluoZin2, ouabain; baseline-ratio fluorescence slope, 10–20 s after thallium; thallium flux rate (normalised fluorescence) at 10 µM;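 active = thallium flux rate significantly above the same plate's solvent-only control wells, beyond their mean plus 3 SD; inconclusive = the two replicate wells gave conflicting results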
KCC2 ouabain: modulates human KCC2 on retest with ouabain | shares compounds with Cl transport mod | HEK293-KCC2, thallium flux FluoZin2 fluorescence; bidirectional: low = inhibitor, high = activator | raw Tl+ flux slope (below DMSO = inhibition, above = activation) at 10 µM | actives 48% (n = 3,700) | AID 1717;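 active = thallium flux slope beyond 3 SD from same-plate DMSO control mean in most replicates, usually higher, sometimes lower; inconclusive = repeat tests gave conflicting results; inactive = no significant difference from controls in most replicates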;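 also: slope of initial-normalized fluorescence between seconds 10 and 20 after thallium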
HEK counter2: acts in parental HEK cells, second KCC2 counter-screen; thallium flux slope at 10 µM; actives 33% (n = 3,700); HEK293 parental, thallium flux FluoZin-2 fluorescence slope; shares compounds with Cl transport mod;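 active = thallium flux slope above the same plate's solvent-control mean plus 3 SD in both duplicate wells; inconclusive = duplicate wells that disagreed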;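 also: run without ouabain in cells lacking the KCC2 cotransporter; slope of fluorescence scaled to its starting value between 10 and 20 s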
Numbers without * were called inactive; ? = inconclusive; nt = no result given.

SMILES | EP2 modulator | EP2 antag | S1P3 antag | Cl transport mod | KCC2 secondary | KCC2 bumet counter | KCC2 secondary2 | HEK293 Tl flux | KCC2 ouabain | HEK counter2
Cc1cccc(CSC(Nc2ccc(F)cc2)=C(C#N)C#N)c1 | -2.6 | 15.9 | 3.8 | -5.01* | 0.0073 | 0.00636 | 0.0291 | 0.00565* | 0.0588* | 0.0103
Cc1nc(CC(=O)N2CCC(c3ccncc3)CC2)c(-c2ccccc2)s1 | -23.6 | nt | nt | nt | nt | nt | nt | nt | nt | nt
Fc1ccc(NC(=S)NNc2ncc(C(F)(F)F)cc2Cl)c(F)c1 | -39.8 | 3.5 | -11.2 | 52.6* | 0.00599 | 0.0382* | ? | 0.0321* | 0.0353* | 0.0222*
COc1ccccc1OCc1nnc(SCC(=O)Nc2nc3ccccc3s2)n1C | -1.6 | 8.6 | nt | nt | nt | nt | nt | nt | nt | nt
CCOC(=O)SC1=N/C(=C\c2ccc(N(C)C)cc2)C(=O)S1 | -8.7 | 4.5 | 10.6 | 19.4* | 0.017* | 0.0211* | 0.0295 | 0.0134* | 0.0285* | 0.0106*
C/C(=N\NC(=O)c1ccc(Cl)c(Cl)c1)c1ccc(Br)s1 | 3.3 | 11.8 | -3.1 | 7.17* | 0.00755 | 0.00897* | 0.0359 | 0.0225* | 0.0253* | 0.0169*
NC(=O)c1sc2nc3c(c(-c4ccco4)c2c1N)CCCC3 | 21.6 | 6.0 | 11.8 | -0.36 | nt | nt | nt | nt | nt | nt
COC(=O)C1=CNC=C(C(=O)OC)C1c1ccccc1Br | 10.7 | 9.1 | nt | nt | nt | nt | nt | nt | nt | nt
C=CCOC(=O)CN1CCC2(CC1)NC(=O)c1ccccc1O2 | -13.2 | 4.8 | nt | nt | nt | nt | nt | nt | nt | nt
Cc1ccc2nc(N/C(=N/S(=O)(=O)c3cccs3)c3ccccc3Cl)sc2c1 | 4.1 | 2.4 | -14.6 | 6.4* | 0.00734 | 0.0229* | 0.0318 | 0.0216* | ? | 0.0168*
O=C(c1cc2c(s1)-c1ccccc1S(=O)(=O)C2)N1CCN(Cc2ccccc2)CC1 | -25.6 | nt | nt | -2.68 | 0.00623 | 0.00579 | 0.0277 | 0.00651 | ? | 0.00932
Cn1cc(S(=O)(=O)N2CCc3ccccc3C2)c(=O)n(C)c1=O | -11.2 | 9.1 | 10.7 | -3.45* | 0.0103 | ? | 0.0325 | 0.00779 | 0.0217 | 0.0105
O=C(Cn1cnc2c(nnn2-c2ccc(F)cc2)c1=O)N1CCCc2ccccc21 | 15.6 | 2.2 | 0.7 | -4.42* | 0.00713 | 0.00479 | 0.0269 | 0.0075 | 0.0165 | 0.00985
CCn1c(SCC(=O)Nc2ccc(NC(=O)c3ccccc3)cc2C)nnc1-c1cccs1 | -11.3 | 8.1 | nt | nt | nt | nt | nt | nt | nt | nt
O=C1COc2ccc(-c3csc(=Nc4ccc(OC(F)F)cc4)n3CC3CCCO3)cc2N1 (configuration not stated) | -1.9 | 3.4 | nt | -4.76* | 0.00712 | 0.0051 | 0.0278 | 0.00751 | 0.0169 | 0.0101
O=c1[nH]c(-c2sc3ccccc3c2Cl)nc2ccccc12 | -23.8 | 12.0 | nt | nt | nt | nt | nt | nt | nt | nt
CCOc1ncccc1C(=O)N1CCN(Cc2ccc3c(c2)OCO3)CC1 | 1.5 | 12.3 | nt | 4.79* | 0.016 | 0.00416 | 0.0281 | 0.00767 | 0.0176 | 0.00932
O=C(Nc1ccn(Cc2ccccc2F)n1)c1ccc(COc2cc(Cl)ccc2Cl)o1 | 5.9 | 4.3 | nt | 1.09 | nt | nt | nt | nt | nt | nt
Cc1cc(-c2nc3cccnc3s2)ccc1NS(=O)(=O)c1ccc2c(c1)OCCO2 | -26.7 | 15.1 | nt | -3.86* | 0.00903 | 0.00562 | 0.0343 | 0.00775 | 0.0202 | 0.0113
CCc1nc(N2CCOCC2)ncc1C(=O)NC(CC)c1ccc(F)cc1 (configuration not stated) | -22.6 | 2.2 | nt | nt | nt | nt | nt | nt | nt | nt
COc1ccc(CN(C(=O)c2ccc(-c3ccccc3)[nH]2)C(C(=O)NCC2CCCO2)c2ccc(C)o2)cc1 (configuration not stated) | -16.2 | nt | nt | nt | 0.00604 | 0.00523 | 0.0254* | 0.00753 | ? | 0.00988
COC(=O)C1CCN(C(=O)COC(=O)CCc2nc3ccccc3c(=O)[nH]2)CC1 | 45.3 | 7.1 | 0.8 | 4.59* | 0.00985 | 0.00719 | 0.0352 | 0.00717 | 0.0234 | ?
Fc1ccc(N=c2ssnc2Cl)c(F)c1 | -97.3 | 5.5 | -15.2 | -0.403 | nt | nt | nt | nt | nt | nt
CCc1ccc(Nc2nnc(SCC(=O)Nc3cccc(S(=O)(=O)NC4=NCCCCC4)c3)s2)cc1 | 1.4 | 10.1 | 0.0 | -7.41* | 0.00888 | 0.0078* | 0.0255* | 0.00677 | 0.0113* | 0.0106
CCC(=O)NNC(=S)NC(=O)c1ccc(C)cc1 | 48.3 | 12.9 | -14.7 | 7.6* | ? | 0.0202* | 0.0296 | 0.0132* | 0.0238 | ?
SMILES | EP2 modulator | EP2 antag | S1P3 antag | Cl transport mod | KCC2 secondary | KCC2 bumet counter | KCC2 secondary2 | HEK293 Tl flux | KCC2 ouabain | HEK counter2
Cc1ccc(C2(C)NC(=O)N(Cc3c(C)noc3C)C2=O)cc1 (configuration not stated) | 37.7 | 9.8 | -3.2 | 0.0238 | nt | nt | nt | nt | nt | nt
CC(C)(Sc1cc(C(C)(C)C)c(O)c(C(C)(C)C)c1)Sc1cc(C(C)(C)C)c(O)c(C(C)(C)C)c1 | -5.5 | 11.7 | -4.0 | 0.173 | nt | nt | nt | nt | nt | nt
Cc1ccc(NC(=O)C2CCN(c3ncccn3)CC2)c(C)c1 | -51.4 | 8.3 | nt | nt | nt | nt | nt | nt | nt | nt
CC(C)(C)c1nc(SCC(=O)Nc2nccs2)c2ccccc2n1 | 33.0 | 9.6 | nt | nt | nt | nt | nt | nt | nt | nt
CN(CC(=O)Nc1cc(S(=O)(=O)N2CCCC2)ccc1Cl)Cc1cccs1 | 7.3 | 7.5 | -5.0 | -5.28* | ? | 0.0047 | 0.0324 | 0.00335 | 0.0139* | 0.0114
Cc1occc1-c1nn(CC(=O)NC2CCCCC2)c(=O)o1 | -41.7 | nt | nt | nt | nt | nt | nt | nt | nt | nt
COc1ccccc1OCc1ccc(C(=O)NCC(C)C)o1 | 3.2 | 2.4 | 6.5 | -2.04 | nt | nt | nt | nt | nt | nt
C=CCn1c(Sc2ncc([N+](=O)[O-])s2)n[nH]c1=O | -41.9 | 7.9 | 2.2 | -3.48 | nt | nt | nt | nt | nt | nt
CC(C)c1ccc(NC(=O)c2csnn2)cc1 | 4.2 | 5.4 | -12.0 | 6.69* | 0.0158 | 0.00423 | 0.0289 | 0.00703 | 0.0152 | 0.00981
CC(=O)N1CCCc2cc(S(=O)(=O)N(C)Cc3ccccc3)ccc21 | -14.6 | 5.8 | 24.7 | -4.02* | 0.00699 | 0.00649 | 0.0335 | 0.00455 | ? | 0.0112
Cn1ccnc1C1(O)CCN(C(=O)Cc2ccccc2F)CC1 | -11.2 | nt | nt | nt | nt | nt | nt | nt | nt | nt
Cc1cc(/N=C/C=C2\N(C)c3ccccc3C2(C)C)n(CCC#N)n1 | 4.0 | 6.1 | -20.4 | -3.62* | 0.00783 | 0.00512 | 0.03 | 0.00565* | ? | 0.00963
